Source: PubChem
In the library only some 2.3% were active in any assay of this set; here they are far more common.
Calpain2 inh = inhibitors of pig calpain II | purified calpain II, fluorogenic peptide substrate, 30 min | inhibition, % at 16 µM | 0.37% of 220,000 active | AID 1236;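 active means inhibition above about 50%, limit read from the data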
FAS TE block = blocks the thioesterase domain of human fatty acid synthase; P49327; inhibition, % at 15 µM; AID 602261; recombinant FAS-TE, OMFH fluorogenic substrate, fluorescence endpoint; 0.67% of 360,000 active;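 active means compounds whose normalised, plate-corrected inhibition of enzyme fluorescence in the single-dose primary screen is 50% or more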
aDG glyco up = alpha-DG glycosylation activation; 0.22% of 360,000 active; Pro5-aDG cells, alpha-DG glycosylation AlphaScreen (IIH6); 0% Pro5, 100% B10-LARGE cell signal; AID 624168; activation, % at 10 µM;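 active means activation of at least 8% versus controls, or a plate z-score of at least 8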;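 further: Pro5 are CHO cells carrying HIG-tagged alpha-DG that lacks glycosylation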
H9c2 protect = modulators protecting cardiomyocytes from myocardial damage | 0.63% of 360,000 active | protection from H2O2 cell death, % at 20 µM | H9c2 cardiomyocytes, H2O2 injury protection, ATPLite, 2 h;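 active means compounds giving at least 50% protection of heart cells from peroxide-induced death in the single-dose screen, raw or plate-pattern-corrected value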
H9c2 TAG inh = reduces triacylglycerol accumulation in H9c2 cells | Nile Red lipid (TAG) fluorescence; cells loaded with 200 µM oleic acid | inhibition, % at 12.5 µM | 0.66% of 230,000 active | AID 651582;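 active means pattern-corrected inhibition of lipid staining of at least 50% with the nuclear-stain viability signal not falling by more than 50%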
beta cell repl = MIN6 beta-cell proliferation induction. AID 2380. proliferation, % at 10 µM. 0.29% of 330,000 active. MIN6 cells proliferation, ATPlite luminescence, 48 h; cells starved in 0.2% serum; 100% = growth in 10% serum;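 active means compounds whose signal lies at least 3.5 SD above the mean of all wells on their plate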
A number is an active result; n = inactive; x = not tested or not shown.

SMILES | Calpain2 inh | FAS TE block | aDG glyco up | H9c2 protect | H9c2 TAG inh | beta cell repl
Cc1c(NC(=O)COC(=O)/C=C/c2ccccc2Br)c(=O)n(-c2ccccc2)n1C | x | n | n | n | n | n
O=C(N/N=C/c1c(O)n(-c2ccccc2Cl)c(=O)c2ccccc12)C1COc2ccccc2O1 (centres undefined) | n | n | n | 68.3 | x | n
O=C(c1cnn2c(C(F)(F)F)cc(-c3cccs3)nc12)N1CCCC1 | n | n | n | n | n | n
Cc1ccc(-c2nn3c(C)nnc3s2)cc1NC(=O)c1ccc(-c2cccc(Cl)c2)o1 | n | n | n | 65 | n | n
CCN(CC)c1ccc(C2C(C(=O)OC(C)C)C(=O)CC(C)(O)C2C(=O)OC(C)C)cc1 (centres undefined) | n | n | n | 75 | n | n
CCN1C(=O)[C@H]2[C@@H](c3ccc(-c4ccccc4)cc3)N[C@@](Cc3ccccc3)(C(=O)OC)[C@H]2C1=O | x | n | n | n | n | n
CCOC(=O)N1CCN(S(=O)(=O)c2ccc(C(=O)NNc3nc4c(C)cccc4s3)cc2)CC1 | n | n | n | 50 | n | n
COc1ccc(C(=O)NNC(=O)CCc2nc3ccccc3c(=O)[nH]2)cc1 | x | n | n | 64 | n | n
COc1ccccc1-c1nnc(SCC(=O)Nc2c(Cl)cccc2Cl)o1 | n | n | n | n | x | n
N#CCCN(C(=O)COC(=O)CCc1nc2ccccc2c(=O)[nH]1)c1ccccc1F | x | n | n | 58 | n | n
COc1ccc(CNc2oc(COc3ccc(Cl)cc3)nc2C#N)cc1 | 54 | n | n | n | x | n
CCOC(=O)c1c(NC(=O)C2c3ccccc3Oc3ccccc32)sc(C(=O)N(CC)CC)c1C | n | n | n | n | 81 | n
CC1Cc2ccccc2N1C(=O)CN(C)CC(=O)Nc1cccc(F)c1 (centres undefined) | x | n | n | n | n | n
COc1cc(NC(=O)Cn2cnc(S(=O)(=O)N3CCC(C)CC3)c2)cc(OC)c1OC | x | n | n | n | x | n
CCOc1ccc(NC(=O)c2cc3c(=O)n(C)c4ccccc4c3n2C)cc1 | n | n | n | 66 | x | n
Cc1cc(NC(=O)CCC(=O)N(CC(=O)NCC2CCCO2)c2ccc(C)c(C)c2)no1 (centres undefined) | x | n | n | n | x | n
Cc1cccc(OCCC(=O)NNC(=O)c2ccoc2C)c1 | x | n | n | n | n | n
COc1cccc(CSc2nnc(-c3ccncc3)n2N)c1 | x | n | n | n | x | n
CCC(=O)Nc1ccc(Nc2nc(C)c([N+](=O)[O-])c(Nc3ccc(NC(=O)CC)cc3)n2)cc1 | n | n | n | 70 | x | n
CCN1C(=O)[C@H]2[C@H]3CN=C(SCc4ccc(C#N)cc4)N3[C@@](Cc3ccccc3)(C(=O)OC)[C@H]2C1=O | x | n | n | 55 | n | x
Cc1ccc(F)cc1C(=O)N1CCCC(c2cc(C(=O)Nc3ccccc3Cl)no2)C1 (centres undefined) | x | n | n | n | n | x
O=C(COC(=O)c1ccccc1Br)NC(=O)NCc1ccccc1 | x | n | n | n | n | n
CCCCOC(=O)/C=C\C(=O)NC(N)=O | n | n | n | n | n | n
CC(=O)Nc1sc2c(c1-c1nc3ccccc3s1)CN(C(C)C)CC2 | x | n | n | n | 78 | n
CCc1nc2ccc(C(=O)NCCCN3CCCC3=O)cn2c1N(C)C(=O)COc1ccccc1 | x | n | n | n | n | x
SMILES | Calpain2 inh | FAS TE block | aDG glyco up | H9c2 protect | H9c2 TAG inh | beta cell repl
CC(C)(C)OC(=O)NCCCCCc1cn([C@@H](CO)C(=O)NCCCCCCCCCCC(=O)N2CCN(C(=O)OC(C)(C)C)CC2)nn1 | x | n | 5.8 | n | n | n
CCC[C@@H](CNC)NC[C@H](Cc1ccccc1)NCCCCc1ccccc1 | x | n | n | n | 131 | n
Cc1ccsc1C(=O)N1CCC1(C)C(=O)NCC(C)(C)C (centres undefined) | x | n | n | n | n | x
COC(=O)c1cc(C(=O)N2CCN(c3cccc(C)c3C)CC2)cc([N+](=O)[O-])c1 | n | n | n | n | n | n
Oc1ccc(Nc2nc(-c3ccccc3)nc3ccccc23)cc1 | x | n | n | n | x | n
O=C(COC(=O)CCc1nc2ccccc2c(=O)[nH]1)NC(c1ccccc1)c1ccccc1 | n | n | n | 59 | n | n
O=C(Nc1ccccc1C(=O)O)c1cccc(NC(=O)c2ccc(Br)o2)c1 | 51 | n | n | n | x | n
COc1cc2ccnc(C=O)c2cc1OC | x | n | n | 56 | n | x
CCOc1ccc(NC(=O)c2ccccc2SC)cc1 | n | n | n | n | n | n
Cc1cccc(NC(=O)CNC(=O)c2cccc(-n3cccc3)c2)c1C | x | n | n | n | n | n
CCc1noc(C)c1C(=O)N1CCN(c2cccc(Cl)c2)CC1 | x | n | n | n | n | x
O=C(Nc1cccc(-c2nc3cccnc3s2)c1)c1ccco1 | n | n | n | 70 | x | n
O=C(CCSc1ccccc1)NC(=O)COC(=O)C1CCCCC1 | 60 | n | n | n | n | n
CCCc1cc(N2CCN(C(=O)c3ccco3)CC2)n2c(nc3ccccc32)c1C#N | n | n | n | 55 | n | n
C[C@@H]1CN([C@H](C)CO)C(=O)CCCn2nncc2CO[C@H]1CN(C)S(=O)(=O)c1ccc(Oc2ccccc2)cc1 | x | n | n | n | n | x
O=C(CN1C(=O)c2ccccc2S1(=O)=O)NCc1c(F)cccc1F | x | n | n | n | n | n
CCN1C(=O)[C@H]2[C@@H](c3ccc(-c4ccc(C(C)=O)cc4)cc3)N[C@@](C)(C(=O)OC)[C@H]2C1=O | x | n | n | 52 | n | n
Cc1ccc(C)c(N2CCN(C(=O)C3CCCCN3S(=O)(=O)c3ccc(F)cc3)CC2)c1 (centres undefined) | 57 | n | n | n | x | n
O=C1OCC2=C1C(c1ccc3c(c1)OCO3)c1cc3c(cc1O2)OCO3 (centres undefined) | x | n | n | n | n | x
COc1cccc(OC)c1-c1nn2c(-c3cc(-c4ccccc4)n[nH]3)nnc2s1 | 85 | n | n | n | n | n
COc1ccc2[nH]c3c(c2c1)CCN1C(=O)C(CC(=O)NCCCn2ccnc2)C[C@H](C(=O)N2CCOCC2)[C@@]31CCC1CCCC1 (some centres undefined) | x | n | n | n | n | x
CCOc1ccc(NC(=O)c2ccc3c(c2)CCN3S(C)(=O)=O)cc1 | x | n | n | n | n | n
O=C(CN1C(=O)c2ccccc2C1=O)Nc1ccc(-c2nc3ccccc3o2)cc1 | 96 | n | n | n | n | n
O=Cc1cn(-c2ccccc2)nc1-c1ccc2c(c1)OCCO2 | n | n | n | n | n | n
CC(C)n1c(=S)[nH]c2scc(-c3cccs3)c2c1=O | 59 | n | n | n | n | n
SMILES | Calpain2 inh | FAS TE block | aDG glyco up | H9c2 protect | H9c2 TAG inh | beta cell repl
COc1ccc(Cl)cc1-c1noc([C@@H]2O[C@H](CO)[C@H](O)[C@H](O)[C@H]2O)n1 | x | n | n | n | n | x
CCC(=NNC(=O)c1ccc2c(c1)nc(C)n2CC)c1cc(F)ccc1O | x | n | n | 52.2 | n | n
C=C(C(=O)c1ccccc1)C(C)C(=C)C(=O)c1ccccc1 | n | n | n | n | 55 | x
CC1CCN(Cc2c(C(=O)N/N=C/c3ccc(OC(C)C)cc3)nnn2-c2nonc2N)CC1 | x | n | n | n | x | n
CNc1nc2cc([N+](=O)[O-])c([N+](=O)[O-])cc2nc1NC | n | n | n | n | x | x
O=C(CNC(=O)C(c1ccccc1)c1ccccc1)N/N=C/c1ccc(O)cc1O | n | n | n | 56 | n | n
COc1ccc(C2CCc3cc4c(cc3C2=NO)OCO4)cc1OC (centres undefined) | x | n | n | n | n | x
COc1ccc(/C=N/NC(=O)c2c(C)nc3ccc(Br)cn23)cc1OC | n | n | n | n | n | n
O=C(Cn1ncc(Cl)c(Cl)c1=O)N1CCN(Cc2ccccc2)CC1 | n | n | n | n | 64 | x
